# Experimental data taken from PubChem BioAssay (NCI).
# This is part of a sample that, as a whole, favours compounds with a hit. Of some 79,000 tested, about 15% had one in any assay. Unmarked numbers belong to inactive results. The source made the active and inactive calls. Rule as the data show it: active = growth inhibition above about 70%; inactive = the rest.
# Legend:
# [1] = NCI Yeast Anticancer Drug Screen. Data for the rad52 strain (AID 147);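 also: 0% = growth of vehicle-treated control cultures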; settings: S. cerevisiae rad52 mutant growth inhibition, active compounds read high
# In short: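 Here a repair-compromised yeast strain receives each compound; its growth is then quantified and normalised to vehicle-only controls.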
# [2] = NCI Yeast Anticancer Drug Screen. Data for the wt1 strain (AID 149);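 also: 0% = growth of vehicle-treated wt1 cultures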; settings: S. cerevisiae wt1 strain (SPY 50644) growth inhibition, active compounds read high
# In short: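 Compounds are added to wt1 yeast cultures. Growth is then measured. Inhibition is expressed relative to vehicle-treated controls.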
# [3] = NCI Yeast Anticancer Drug Screen. Data for the rad50EPP+ strain (AID 151);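 also: 0% = growth of vehicle-treated control cultures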; settings: S. cerevisiae rad50 mutant strain, active compounds read high
# In short: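 Read-out is yeast growth inhibition relative to vehicle; cells used were the rad50EPP+ strain.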
# [4] = NCI Yeast Anticancer Drug Screen. Data for the mgt1 strain (AID 153); settings: S. cerevisiae mgt1 mutant growth inhibition, active compounds read high
# In short: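 Measured: inhibition of mgt1 yeast growth by compound, normalized to vehicle-treated cultures.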
# [5] = NCI Yeast Anticancer Drug Screen. Data for the rad50 strain (AID 155);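 also: 0% = growth of vehicle-only cultures of the same strain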; settings: S. cerevisiae rad50 strain growth inhibition, active compounds read high
# In short: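 Inhibition values express reduced yeast growth in compound-treated cultures relative to vehicle-treated controls.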
# [6] = NCI Yeast Anticancer Drug Screen. Data for the mec2-1 strain (AID 157); settings: S. cerevisiae mec2-1 strain, active compounds read high
# In short: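 Using mec2-1 yeast: add compound, measure growth, express inhibition versus vehicle-treated cultures.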
# [7] = NCI Yeast Anticancer Drug Screen. Data for the rad14 strain (AID 159);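 also: 0% = growth of vehicle-treated control cultures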; settings: S. cerevisiae rad14 strain growth inhibition, active compounds read high
# In short: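 A mutant yeast strain defective in DNA damage repair is treated with compound; inhibition of its growth is scored against untreated, vehicle-exposed cultures.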
# [8] = NCI Yeast Anticancer Drug Screen. Data for the sgs1 mgt1 strain (AID 161);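 also: 0% = growth of cultures given vehicle only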; settings: S. cerevisiae sgs1 mgt1 strain, active compounds read high
# In short: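 Compounds are added to genetically altered yeast, and growth is compared with cultures given vehicle alone to give percent inhibition.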
# [9] = NCI Yeast Anticancer Drug Screen. Data for the CLN2oe strain (AID 163);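 also: 0% = growth of vehicle-only control cultures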; settings: S. cerevisiae CLN2oe strain, active compounds read high
# In short: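 Whole-cell yeast growth assay. A strain engineered for altered cell-cycle control received compound, and inhibition relative to vehicle-treated cultures was recorded.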
# [10] = NCI Yeast Anticancer Drug Screen. Data for the cln2 rad14 strain (AID 165);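 also: 0% = growth equal to vehicle treated cultures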; settings: S. cerevisiae cln2 rad14 strain, active compounds read high
# In short: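 Yeast strain cln2 rad14, bearing defects in cell cycle control and DNA repair, serves as the test system; values reflect growth inhibition compared with vehicle.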
# [11] = NCI Yeast Anticancer Drug Screen. Data for the bub3 strain (AID 167); settings: S. cerevisiae bub3 mutant strain, active compounds read high
# In short: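 Steps: expose the mutant yeast strain to compound; grow alongside vehicle-treated cultures; measure growth; express inhibition against the vehicle cultures.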
# [12] = NCI Yeast Anticancer Drug Screen. Data for the wt2 strain (AID 169);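 also: 0% = growth of vehicle-treated yeast cultures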; settings: S. cerevisiae wt2 strain growth inhibition, active compounds read high
# In short: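 Treated yeast vs. vehicle-treated yeast: growth inhibition determined.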
# [13] = NCI Yeast Anticancer Drug Screen. Data for the mlh1 strain (AID 171);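 also: 0% = growth of vehicle-treated control cultures of the same strain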; settings: S. cerevisiae mlh1 strain growth inhibition, active compounds read high
# In short: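 A yeast strain with a defined genetic lesion serves as the test organism. Cultures receive compound or vehicle, and growth is measured.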
# [14] = NCI Yeast Anticancer Drug Screen. Data for the sgs1 strain (AID 173);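 also: 0% = growth of vehicle-only control cultures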; settings: S. cerevisiae sgs1 mutant, active compounds read high
# In short: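 A genetically defined yeast mutant is incubated with the test compound, and its growth is compared to that of the same strain given vehicle.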
# [15] = NCI Yeast Anticancer Drug Screen. Data for the mlh1 rad18 strain (AID 175); settings: S. cerevisiae mlh1 rad18 strain growth inhibition, active compounds read high
# In short: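 Steps: expose repair-defective yeast to compound; measure growth; express inhibition against vehicle-treated controls.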
# [16] = NCI Yeast Anticancer Drug Screen. Data for the rad18 strain (AID 177); settings: S. cerevisiae rad18 mutant growth inhibition, active compounds read high
# In short: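 Measured value is growth inhibition of a yeast strain bearing a DNA repair alteration, referenced to vehicle-treated cells.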
# [17] = at 5.0 µM (retest, dose inferred, filed as 0.5)
# [18] = at 50.0 µM (retest, dose inferred, filed as 5.0)
smiles,measurement,setting,value
O=C(c1cc(Br)ccc1O)c1cc(Br)ccc1O,growth inhibition,[1]; at 1.2 µM,13%
same,growth inhibition,[1]; at 3.7 µM,80% (active)
same,growth inhibition,[1]; at 11.0 µM,99% (active)
same,growth inhibition,[1]; at 33.0 µM,99% (active)
same,growth inhibition,[1]; at 100.0 µM,99% (active)
same,growth inhibition,[2]; at 1.2 µM,9%
same,growth inhibition,[2]; at 3.7 µM,78% (active)
same,growth inhibition,[2]; at 11.0 µM,99% (active)
same,growth inhibition,[2]; at 33.0 µM,100% (active)
same,growth inhibition,[2]; at 100.0 µM,100% (active)
same,growth inhibition,[3]; at 1.2 µM,16%
same,growth inhibition,[3]; at 3.7 µM,47%
same,growth inhibition,[3]; at 11.0 µM,90% (active)
same,growth inhibition,[3]; at 33.0 µM,99% (active)
same,growth inhibition,[3]; at 100.0 µM,99% (active)
same,growth inhibition,[4]; at 1.2 µM,38%
same,growth inhibition,[4]; at 3.7 µM,95% (active)
same,growth inhibition,[4]; at 11.0 µM,99% (active)
same,growth inhibition,[4]; at 33.0 µM,100% (active)
same,growth inhibition,[4]; at 100.0 µM,100% (active)
same,growth inhibition,[5]; at 1.2 µM,13%
same,growth inhibition,[5]; at 3.7 µM,67%
same,growth inhibition,[5]; [17],2%
same,growth inhibition,[5]; at 11.0 µM,99% (active)
same,growth inhibition,[5]; at 33.0 µM,99% (active)
same,growth inhibition,[5]; [18],99% (active)
same,growth inhibition,[5]; at 50.0 µM,99.3% (active)
same,growth inhibition,[5]; at 100.0 µM,99% (active)
same,growth inhibition,[6]; at 1.2 µM,29%
same,growth inhibition,[6]; at 3.7 µM,97% (active)
same,growth inhibition,[6]; [17],20%
same,growth inhibition,[6]; at 11.0 µM,99% (active)
same,growth inhibition,[6]; at 33.0 µM,100% (active)
same,growth inhibition,[6]; [18],100% (active)
same,growth inhibition,[6]; at 50.0 µM,99.5% (active)
same,growth inhibition,[6]; at 100.0 µM,100% (active)
same,growth inhibition,[7]; at 1.2 µM,8%
same,growth inhibition,[7]; at 3.7 µM,40%
same,growth inhibition,[7]; at 11.0 µM,99% (active)
same,growth inhibition,[7]; at 33.0 µM,100% (active)
same,growth inhibition,[7]; at 100.0 µM,98% (active)
same,growth inhibition,[8]; [17],22%
same,growth inhibition,[8]; [18],97% (active)
same,growth inhibition,[8]; at 50.0 µM,99.4% (active)
same,growth inhibition,[9]; at 1.2 µM,34%
same,growth inhibition,[9]; at 3.7 µM,96% (active)
same,growth inhibition,[9]; at 11.0 µM,100% (active)
same,growth inhibition,[9]; at 33.0 µM,99% (active)
same,growth inhibition,[9]; at 100.0 µM,99% (active)
same,growth inhibition,[10]; [17],-3%
same,growth inhibition,[10]; [18],98% (active)
same,growth inhibition,[10]; at 50.0 µM,98.7% (active)
same,growth inhibition,[11]; at 1.2 µM,17%
same,growth inhibition,[11]; at 3.7 µM,90% (active)
same,growth inhibition,[11]; [17],5%
same,growth inhibition,[11]; at 11.0 µM,99% (active)
same,growth inhibition,[11]; at 33.0 µM,99% (active)
same,growth inhibition,[11]; [18],99% (active)
same,growth inhibition,[11]; at 50.0 µM,99.2% (active)
same,growth inhibition,[11]; at 100.0 µM,99% (active)
same,growth inhibition,[12]; at 1.2 µM,12%
same,growth inhibition,[12]; at 3.7 µM,87% (active)
same,growth inhibition,[12]; at 11.0 µM,99% (active)
same,growth inhibition,[12]; at 33.0 µM,100% (active)
same,growth inhibition,[12]; at 100.0 µM,100% (active)
same,growth inhibition,[13]; at 1.2 µM,23%
same,growth inhibition,[13]; at 3.7 µM,93% (active)
same,growth inhibition,[13]; at 11.0 µM,99% (active)
same,growth inhibition,[13]; at 33.0 µM,100% (active)
same,growth inhibition,[13]; at 100.0 µM,100% (active)
same,growth inhibition,[14]; at 1.2 µM,32%
same,growth inhibition,[14]; at 3.7 µM,90% (active)
same,growth inhibition,[14]; at 11.0 µM,99% (active)
same,growth inhibition,[14]; at 33.0 µM,100% (active)
same,growth inhibition,[14]; at 100.0 µM,100% (active)
same,growth inhibition,[15]; [17],45%
same,growth inhibition,[15]; [18],99% (active)
same,growth inhibition,[15]; at 50.0 µM,99.4% (active)
same,growth inhibition,[16]; at 1.2 µM,32%
same,growth inhibition,[16]; at 3.7 µM,89% (active)
same,growth inhibition,[16]; at 11.0 µM,99% (active)
same,growth inhibition,[16]; at 33.0 µM,99% (active)
same,growth inhibition,[16]; at 100.0 µM,99% (active)
COCCOC(=O)CCn1cc(F)c(=O)[nH]c1=O,growth inhibition,[1]; at 1.2 µM,-1%
same,growth inhibition,[1]; at 3.7 µM,-1%
same,growth inhibition,[1]; at 11.0 µM,11%
same,growth inhibition,[1]; at 33.0 µM,31%
same,growth inhibition,[1]; at 100.0 µM,62%
same,growth inhibition,[2]; at 1.2 µM,0%
same,growth inhibition,[2]; at 3.7 µM,3%
same,growth inhibition,[2]; at 11.0 µM,7%
same,growth inhibition,[2]; at 33.0 µM,12%
same,growth inhibition,[2]; at 100.0 µM,23%
same,growth inhibition,[3]; at 1.2 µM,-3%
same,growth inhibition,[3]; at 3.7 µM,3%
same,growth inhibition,[3]; at 11.0 µM,27%
same,growth inhibition,[3]; at 33.0 µM,67%
same,growth inhibition,[3]; at 100.0 µM,85% (active)
same,growth inhibition,[4]; at 1.2 µM,-1%
same,growth inhibition,[4]; at 3.7 µM,7%
same,growth inhibition,[4]; at 11.0 µM,16%
same,growth inhibition,[4]; at 33.0 µM,48%
same,growth inhibition,[4]; at 100.0 µM,80% (active)
same,growth inhibition,[5]; at 1.2 µM,-5%
same,growth inhibition,[5]; at 3.7 µM,-11%
same,growth inhibition,[5]; [17],24%
same,growth inhibition,[5]; at 11.0 µM,0%
same,growth inhibition,[5]; at 33.0 µM,34%
same,growth inhibition,[5]; [18],70% (active)
same,growth inhibition,[5]; at 50.0 µM,64.1%
same,growth inhibition,[5]; at 100.0 µM,61%
same,growth inhibition,[6]; at 1.2 µM,-1%
same,growth inhibition,[6]; at 3.7 µM,3%
same,growth inhibition,[6]; [17],5%
same,growth inhibition,[6]; at 11.0 µM,13%
same,growth inhibition,[6]; at 33.0 µM,48%
same,growth inhibition,[6]; [18],78% (active)
same,growth inhibition,[6]; at 50.0 µM,83.5% (active)
same,growth inhibition,[6]; at 100.0 µM,83% (active)
same,growth inhibition,[7]; at 1.2 µM,-3%
same,growth inhibition,[7]; at 3.7 µM,0%
same,growth inhibition,[7]; at 11.0 µM,7%
same,growth inhibition,[7]; at 33.0 µM,14%
same,growth inhibition,[7]; at 100.0 µM,34%
same,growth inhibition,[8]; [17],27%
same,growth inhibition,[8]; [18],82% (active)
same,growth inhibition,[8]; at 50.0 µM,91.7% (active)
same,growth inhibition,[9]; at 1.2 µM,0%
same,growth inhibition,[9]; at 3.7 µM,4%
same,growth inhibition,[9]; at 11.0 µM,6%
same,growth inhibition,[9]; at 33.0 µM,15%
same,growth inhibition,[9]; at 100.0 µM,19%
same,growth inhibition,[10]; [17],22%
same,growth inhibition,[10]; [18],40%
same,growth inhibition,[10]; at 50.0 µM,36.8%
same,growth inhibition,[11]; at 1.2 µM,0%
same,growth inhibition,[11]; at 3.7 µM,3%
same,growth inhibition,[11]; [17],-8%
same,growth inhibition,[11]; at 11.0 µM,7%
same,growth inhibition,[11]; at 33.0 µM,5%
same,growth inhibition,[11]; [18],11%
same,growth inhibition,[11]; at 50.0 µM,17.8%
same,growth inhibition,[11]; at 100.0 µM,17%
same,growth inhibition,[12]; at 1.2 µM,-1%
same,growth inhibition,[12]; at 3.7 µM,2%
same,growth inhibition,[12]; at 11.0 µM,14%
same,growth inhibition,[12]; at 33.0 µM,48%
same,growth inhibition,[12]; at 100.0 µM,76% (active)
same,growth inhibition,[13]; at 1.2 µM,3%
same,growth inhibition,[13]; at 3.7 µM,9%
same,growth inhibition,[13]; at 11.0 µM,18%
same,growth inhibition,[13]; at 33.0 µM,53%
same,growth inhibition,[13]; at 100.0 µM,77% (active)
same,growth inhibition,[14]; at 1.2 µM,1%
same,growth inhibition,[14]; at 3.7 µM,12%
same,growth inhibition,[14]; at 11.0 µM,36%
same,growth inhibition,[14]; at 33.0 µM,76% (active)
same,growth inhibition,[14]; at 100.0 µM,88% (active)
same,growth inhibition,[15]; [17],13%
same,growth inhibition,[15]; [18],51%
same,growth inhibition,[15]; at 50.0 µM,62.9%
same,growth inhibition,[16]; at 1.2 µM,1%
same,growth inhibition,[16]; at 3.7 µM,6%
same,growth inhibition,[16]; at 11.0 µM,15%
same,growth inhibition,[16]; at 33.0 µM,32%
same,growth inhibition,[16]; at 100.0 µM,56%
